The text below walks through data of PubChem BioAssay (NCI).

The panel holds about 83,000 compounds, 20% with a hit somewhere; the sample as a whole holds those more often.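 How to read the values: 0–100, growth inhibition (40 = 60% inhibited); 0, no net growth; -100 to 0, cell death (-40 = 40% of starting cells died; -100 = all dead).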 A number with no mark means an inactive call. Calls of active or inactive are those of the source. Rule for the calls: active = growth percent below 10; inactive = the rest.

Among the test systems are HCT-15 colon; HT29 colon; SNB-75 CNS; SNB-19 CNS; U251 CNS; PC-3 prostate; SK-MEL-5 melanoma; UACC-62 melanoma; LOX IMVI melanoma; SK-MEL-28 melanoma.
Common to all, as to experiment: NCI-60 one-dose screen, 48 h (100 = growth as untreated, 0 = no growth, -100 = all killed)
Details in all cases: 10 µM

As to `CCOc1cc(Br)c(C(C)NC(=O)c2cccc(OC)c2)cc1OCC` (stereo not given), the growth was 59.8% with HCT-15 colon; 17.7% in the test on HT29 colon; 76.7% in the test on SNB-75 CNS; 98.3% with SNB-19 CNS; 58.4% in the test with U251 CNS; 64.9% with PC-3 prostate. Further, the growth in the test with SK-MEL-5 melanoma is 45.1%; in the test on UACC-62 melanoma, -56.2% (active); in the test with LOX IMVI melanoma, 73.4%; with SK-MEL-28 melanoma, 5.81% (active).
On to `OC(CNC1CCCC1)Cn1c2ccccc2c2ccccc21` (stereo not given), for which the growth was -37.6% (active) in the test with HCT-15 colon; -0.747% (active) in the test with HT29 colon; 51.5% with SNB-75 CNS; 33.8% in the test on SNB-19 CNS; -34.5% (active) in the test on U251 CNS; 27% in the test with PC-3 prostate. The growth is -61.6% (active) in the test on SK-MEL-5 melanoma, -50.9% (active) with UACC-62 melanoma, -75.9% (active) in the test with LOX IMVI melanoma and -60% (active) in the test with SK-MEL-28 melanoma.
Turning to `O=C(O)c1ccc(CNc2ccc(C(=O)CCl)cc2)cc1`, the growth with HCT-15 colon is 94.9%; in the test on HT29 colon, 96.4%; in the test on SNB-75 CNS, 93.1%; with SNB-19 CNS, 103%; in the test on U251 CNS it was 93.8%; in the test on PC-3 prostate, 91.9%. For the same compound, the growth is 97.9% in the test on SK-MEL-5 melanoma, 95.3% in the test with UACC-62 melanoma, 77.9% in the test on LOX IMVI melanoma and 95.2% in the test on SK-MEL-28 melanoma.
Turning to `Cc1[nH]nc2c(=S)[nH]c(=O)[nH]c12`, the growth with HCT-15 colon was 103%; with HT29 colon, 108%; with SNB-75 CNS it was 89.7%; in the test with SNB-19 CNS, 101%; in the test on U251 CNS, 100%; with PC-3 prostate, 97.1%. Moreover, the growth with SK-MEL-5 melanoma was 94.4%; in the test with UACC-62 melanoma, 88.5%; in the test with LOX IMVI melanoma, 99.9%; with SK-MEL-28 melanoma, 102%.
As to `Clc1ccc(-c2nc(-c3cccs3)cn3ccnc23)cc1`, the growth was 31.2% in the test with HCT-15 colon; 41.6% with HT29 colon; 68.1% in the test on SNB-75 CNS; 88.6% in the test with SNB-19 CNS; 82.5% in the test with U251 CNS; 62.4% in the test with PC-3 prostate. Also, the growth in the test with SK-MEL-5 melanoma was 53.2%; in the test on UACC-62 melanoma, 60.2%; with LOX IMVI melanoma, 61.4%; with SK-MEL-28 melanoma it was 92.5%.
In the case of `CCCCCCCCCCCCc1ccc(C(=O)/C=C/C(=O)O)cc1`, the growth in the test with HCT-15 colon was -19.4% (active); in the test on HT29 colon it was 27.8%; in the test with SNB-75 CNS it was 74.5%; with SNB-19 CNS, 94.4%; with U251 CNS, 80.1%; with PC-3 prostate it was 82.9%. For the same compound, the growth in the test with SK-MEL-5 melanoma is 92.1%; in the test with UACC-62 melanoma, -16.8% (active); with LOX IMVI melanoma, -62.4% (active); with SK-MEL-28 melanoma, 26.4%.
In the case of `CCCCCCOc1ccc(/C=C/C(=O)c2ccc(B(O)O)cc2)cc1`, the growth in the test with HCT-15 colon was 75.1%; in the test with HT29 colon it was 74.5%; in the test on SNB-75 CNS, 58.5%; in the test on SNB-19 CNS, 104%; in the test on U251 CNS it was 77.5%; with PC-3 prostate, 72.6%. Moreover, the growth with SK-MEL-5 melanoma is 81.4%; in the test on UACC-62 melanoma, 79%; in the test on LOX IMVI melanoma, 83.7%; with SK-MEL-28 melanoma, 106%.
Turning to `O=C1NN(c2ccccc2)C(c2cccnc2)=N/C1=C\c1cccnc1`, the growth is 93.9% in the test on HCT-15 colon; 97.2% in the test on HT29 colon; 79.6% in the test on SNB-75 CNS; 92.7% with SNB-19 CNS; 102% in the test with U251 CNS; 92.1% in the test with PC-3 prostate. Further, the growth in the test on SK-MEL-5 melanoma was 91.8%; in the test on UACC-62 melanoma, 86.1%; with LOX IMVI melanoma, 82.9%; in the test on SK-MEL-28 melanoma, 116%.
With `COc1ccc(N2CCN(c3nc(-c4ccccc4)c(C#N)c(=O)[nH]3)CC2)cc1`, the growth in the test on HCT-15 colon was 99.4%; in the test on HT29 colon it was 108%; with SNB-75 CNS, 73.2%; in the test on SNB-19 CNS, 103%; in the test on U251 CNS, 95.6%; in the test with PC-3 prostate it was 87.2%. The growth is 96.4% in the test with SK-MEL-5 melanoma, 94.8% in the test on UACC-62 melanoma, 99.4% in the test with LOX IMVI melanoma and 110% in the test on SK-MEL-28 melanoma.
`COc1ccc(C2C=C(c3ccc(OC)c(OC)c3)N=C3SC=CN32)c(Br)c1` (stereo not given): the growth in the test with HCT-15 colon was 41.9%; with HT29 colon, 33.7%; with SNB-75 CNS, 85.5%; with SNB-19 CNS it was 73%; in the test on U251 CNS it was 43.7%; in the test on PC-3 prostate it was 48.9%. In addition, the growth was 63.6% in the test with SK-MEL-5 melanoma, 68.9% in the test with UACC-62 melanoma, 23.3% in the test with LOX IMVI melanoma and 89.8% in the test on SK-MEL-28 melanoma.
Take `CC(=O)Oc1ccc(C2=Cc3ccc(OC(C)=O)cc3OC2C)cc1` (stereo not given): the growth in the test with HCT-15 colon was 48.4%; with HT29 colon, 93.7%; in the test with SNB-75 CNS, 49%; in the test with SNB-19 CNS it was 85.2%; with U251 CNS, 43.3%; with PC-3 prostate it was 66.3%. Further, the growth in the test with SK-MEL-5 melanoma was 50.2%; in the test with UACC-62 melanoma, 45%; with LOX IMVI melanoma, 44.4%; in the test on SK-MEL-28 melanoma it was 62.1%.
In the case of `Fc1ccc2[nH]c3c(NCCCN4CCOCC4)ncnc3c2c1`, the growth in the test on HCT-15 colon is 91.1%; in the test with HT29 colon, 66.1%; in the test with SNB-75 CNS it was -0.656% (active); with SNB-19 CNS it was 91.7%; with U251 CNS, 41.1%; with PC-3 prostate, 83%. Moreover, the growth was 92.2% in the test on SK-MEL-5 melanoma, 92.3% in the test on UACC-62 melanoma, 69.1% in the test with LOX IMVI melanoma and 104% in the test with SK-MEL-28 melanoma.
On to `O=C(NCCCl)c1cc(Cl)cc(Cl)c1`, for which the growth in the test with HCT-15 colon was 97.1%; in the test with HT29 colon it was 107%; in the test on SNB-75 CNS, 76.8%; in the test with SNB-19 CNS, 108%; with U251 CNS it was 98.7%; in the test on PC-3 prostate, 93.2%. For the same compound, the growth was 101% in the test with SK-MEL-5 melanoma, 94.9% in the test on UACC-62 melanoma, 102% with LOX IMVI melanoma and 103% in the test on SK-MEL-28 melanoma.
